Compound activity as filed in PubChem.
PINK1 modulator = changes PINK1 expression. AID 624263. hit rate 0.2% among 410,000. PINK1 immunofluorescence, high-content cytometry, 24 h. Potency, µM (top dose mostly 76.6 µM), without a hit: at the highest dose activation (PINK1 increase), usual class: activators; active = well fitted activation curve with a large enough effect; inconclusive = small, poorly fitted or top-dose-only effect; cell line not stated here; note: % of control where 0% means no effect; nearly all actives have a fitted effect of over 65% in size
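PINK1 protein, normally rapidly degraded, was detected by immunofluorescence after 24 hour compound treatment of a stable cell line. Titration data (5 concentrations) came from laser-scanning cytometry, with CCCP-treated wells as controls.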
Vif-A3G inh = blocks the Vif interaction with human APOBEC3G | hit rate 0.076% among 410,000 | Potency, µM (doses to about 46.1 µM), inactives show at the highest dose activity, negative = active, actives largely listed as inhibitors | Q9HC16 | AID 602310 | HeLa A3G-eYFP + Vif (tagged APOBEC3G with the HIV-1 protein that degrades it), YFP fluorescence, overnight; note: % is set by controls: 0 for no effect and ±100 for the full control effect; nearly all actives have a fitted effect of over 60% in size
Target sequence (Q9HC16 whole entry, looked up): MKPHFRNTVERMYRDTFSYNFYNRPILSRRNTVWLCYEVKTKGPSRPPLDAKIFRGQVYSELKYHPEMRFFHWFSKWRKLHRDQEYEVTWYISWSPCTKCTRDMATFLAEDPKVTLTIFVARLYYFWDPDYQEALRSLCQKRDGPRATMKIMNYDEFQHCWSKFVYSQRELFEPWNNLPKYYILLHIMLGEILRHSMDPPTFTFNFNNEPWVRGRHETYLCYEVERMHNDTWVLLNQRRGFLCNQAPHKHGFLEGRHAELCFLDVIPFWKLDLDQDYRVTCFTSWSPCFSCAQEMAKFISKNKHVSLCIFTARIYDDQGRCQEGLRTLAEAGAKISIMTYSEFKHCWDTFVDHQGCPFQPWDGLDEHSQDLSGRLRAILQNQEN
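Read-out is eYFP fluorescence (Ex 488/Em 500-530) from Vif-expressing HeLa A3G-eYFP cells; more signal means A3G escaped Vif-mediated degradation. Cells plated overnight, compound pinned in, incubated overnight at 37 deg C.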
FUS suppressor = suppressors of FUS proteinopathy in yeast; S. cerevisiae FUS-expressing, growth rescue, OD600, 24 h; hit rate 0.24% among 390,000; Potency, µM (titrated, usually from 76.6 µM), usual class: activators; AID 1347120;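 note: plate controls were DMSO vehicle for no effect and reference control for full effect; nearly all actives have a fitted effect of over 55% in size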
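Quantitative HTS measuring growth restoration of FUS-toxic yeast. Galactose-induced cells (OD 0.005) were exposed 24hr at 30C to compounds at several concentrations, then absorbance at 600 nm was recorded.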
GRP78 ERSR act = ER stress response induction in glioma; hit rate 0.02% among 420,000; Potency, µM, for inactives: at the top dose activation, actives largely listed as activators; AID 602332; U87-MG GRP78 promoter luciferase reporter, 16 h; note: series mostly up to about 76 µM; % of control where 0% means no effect; nearly all actives have a fitted effect of over 35% in size
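ERSR induction read as luciferase luminescence (Bright-Glo, 10 min at room temperature) in stably transfected human U87-MG glioma cells exposed to compounds for 16 h, using GRP78 as sensor.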
Vif-A3F inh = blocks the Vif interaction with APOBEC3F; HeLa A3F-eYFP + Vif (tagged APOBEC3F with the HIV-1 protein that degrades it), YFP fluorescence increase; Potency, µM (doses to about 46.1 µM), inactives show top-dose activity, negative = active; AID 602313; hit rate 0.2% among 390,000; note: % of control where 0% means no effect; nearly all actives have a fitted effect of over 65% in size
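HeLa cells stably expressing Vif plus C-terminally eYFP-tagged A3F were seeded, incubated overnight at 37 deg C, dosed with compound, incubated overnight again at 37 deg C. Yellow fluorescence (Ex 488/Em 500-530) reported blocked Vif-mediated A3F-eYFP degradation.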
Abeta yeast res = A-beta toxicity reversal in yeast; yeast expressing A-beta42, growth rescue, OD600, 48 h; response scale: 0% DMSO, 100% iron-clioquinol control; hit rate 0.063% among 410,000; Potency, µM (series often up to 46.1 µM), hits mostly activators; note: nearly all actives have a fitted effect of over 55% in size
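Yeast growth medium received pinned compounds, then yeast cells expressing toxic A-beta were added; plates incubated at 30 C for 48 hr. Growth read as absorbance at 600 nm, normalized to DMSO and equimolar FeCl3 plus clioquinol controls.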
Starred values were filed as active, the others as inactive; i = inactive; ? = inconclusive; / = no result given; [ ] = remark or other dose. A selection: hits, their analogues and other compounds. The true share with any hit is near 0.69%. Unless noted, calls come from the whole dose curve; as a rule, active = well fitted curve in the direction sought with a large enough effect; inconclusive = small, poorly fitted or top-dose-only effect, or another doubt; inactive = no such curve, though single readings can be large; an effect the other way counts as inactive or inconclusive. Potency is the fitted concentration of half-maximal effect.

SMILES	PINK1 modulator	Vif-A3G inh	FUS suppressor	GRP78 ERSR act	Vif-A3F inh	Abeta yeast res
Cc1ccc2nc(N3CCCCCC3)c(CN(CC3CCCO3)C(=O)c3cncs3)cc2c1 (stereo not given)	0%	/	/	-5%	/	/
COc1cccc(C2(CC(=O)N3CCN(c4nonc4C)CC3)CC(=O)N(C3CCCC3)C2=O)c1 (stereo not given)	0%	/	/	0%	/	/
CC1CCN(c2ccccc2NC(=S)NC(=O)C(C)(C)C)CC1	3%	1%	i	-1%	-1%	13µM*
CCc1ccc(C(C)NC(=S)NC2CCCCC2)cc1 (stereo not given)	?	4%	i	-6%	-6%	10µM*
COc1ccc(-n2c(CCNC(=O)c3ccc(-c4cccc(F)c4)cc3)nnc2SC)cc1	0%	/	/	-3%	/	/
Nc1c(C(=O)N/N=C/c2ccccc2Cl)oc2nc(-c3ccccc3)cc(-c3ccco3)c12	9%	?	i	0%	7.1µM*	i
N#CC(C#N)=C1C=C2C=C(N3CCCCCC3)CCC2CC1 (stereo not given)	11µM*	10%	i	-2%	?	i
CCCCCCc1ccc(C(=O)CCN(C)C)cc1	/	-4%	/	16%	/	/
Cc1sc(-c2cc3c([nH]c2=O)CC(c2ccccc2)CC3=O)nc1-c1ccc(Cl)cc1 (stereo not given)	5%	10µM*	i	-5%	13µM*	i
CC(C)(C)C1CCC2(CC1)C(C#N)=C(SCC(=O)Nc1ccccc1)NC(=O)C2C#N (stereo not given)	22µM*	2%	i	2%	-2%	i[9.22 µM]
CCSc1ccc(-c2cc(NC=O)c3ncc(-c4cccc(C(=O)NCCN(C)C)c4)n3c2)cc1	-1%	-10%	i	-10%	/	i
Cc1ccc(C(C)NC(=S)NCc2ccc(F)cc2)cc1C (stereo not given)	?	3%	i	-5%	0%	14µM*
CC(C)(C)n1ncc2c(=O)n(Cc3c(Cl)ccc(Cl)c3Cl)cnc21	/	1%	/	-3%	/	/
C(=C\c1ccnc2ccccc12)/c1ccnc2ccccc12	/	-3%	/	8%	/	/
Cc1noc(C)c1C(=O)N1CCC2(CCCN(C(c3ccccc3)c3ccccc3)C2)CC1	0%	/	/	28µM*	/	/
NC(=O)C1CCN(c2nc(-c3ccc4ccccc4c3)cs2)CC1	1%	1%	i	-1%	-7%	i
C[N+]1(C)CCC(OC(=O)CC(O)(c2ccccc2)C2CCCC2)C1 (stereo not given)	/	/	/	-5%	/	/
S=c1[nH]c2ccccc2n1CCOc1ccccc1	2%	-2%	i	2%	-6%	11µM*
COC(=O)[C@]12C[C@H](CC(=O)NCc3cccc(C(F)(F)F)c3)C(=O)N(Cc3ccco3)C1=C[C@H](C1CCCC1)O[C@@H]2C	/	/	4.5µM*	/	/	/
COCc1ccc(CN2Cc3ccccc3OC(c3ccccc3F)C2)o1 (stereo not given)	-1%	/	/	-5%	/	/
COc1cc(-c2nnc(SCC(=O)Oc3ccccc3)o2)cc(OC)c1OC	0%	5%	i	?	3%	i
COC(=O)c1ccccc1C(=O)NCC1Cc2cc(-c3nc(C)cnc3C)ccc2O1 (stereo not given)	0%	/	/	0%	/	/
CC(=O)c1cccc(NC(=O)/C=C/c2ccc([N+](=O)[O-])s2)c1	18%	?	i	-8%	?	i
C[C@@H]1CCCCO[C@@H](CN(C)S(=O)(=O)c2ccccc2)[C@@H](C)CN([C@H](C)CO)C(=O)c2cc(NS(=O)(=O)c3ccc(F)cc3)ccc2O1	2%	-6%	14µM*	-1%	0%	i
NC(=O)c1ccc(NCC2CCCO2)c([N+](=O)[O-])c1 (stereo not given)	-1%	-4%	i	-2%	-23%	i
SMILES	PINK1 modulator	Vif-A3G inh	FUS suppressor	GRP78 ERSR act	Vif-A3F inh	Abeta yeast res
NC(=S)NN=C1CCC(C2CCCCC2)CC1 (stereo not given)	1%	4%	i	-5%	?	3.2µM*
CCOc1ccc(NC(=O)c2cnn3c2NC(c2ccccc2)=CC3c2cccc(OC)c2OC)cc1 (stereo not given)	0%	-1%	22µM*	-4%	0%	i
Cc1nc2sccn2c1CN1CCOc2ccc(CN3C[C@@H](C)O[C@@H](C)C3)cc2C1	0%	/	/	-1%	/	/
c1ccc(Nc2c3c(nc4ccccc24)CCC3)cc1	0%	2%	i	-9%	1%	i
O=C(NCc1ccncc1)c1cnn(-c2nccc(-c3cc4ccccc4o3)n2)c1C1CC1	5%	/	/	-4%	/	/
C[C@@H]1O[C@@H](O[C@@H]2C(=O)c3c(O)cc(O)cc3O[C@H]2c2ccc(O)c(O)c2)[C@H](O)[C@H](O)[C@H]1O	1%	11µM*	i	-3%	0%	i
O=C(Nc1nc2c(Cl)cccc2s1)c1ccc(Br)o1	14µM*	3%	i	5%	2%	i
COc1ccccc1NC(=O)Cn1nnc(-c2ccccc2NC(=O)c2cc3ccccc3oc2=O)n1	/	1%	25µM*	1%	-3%	i
O=C(NCCc1cccs1)c1ccc(Cl)c(Cl)c1	2%	-6%	i	1%	2.5µM*	i
C/C(=N\NC(=O)c1cc(-c2cccs2)nc2ccccc12)c1ccccn1	1%	-9%	i	-6%	-2%	13µM*
CCN(Cc1ccncc1)Cc1ccc2c(c1)CN(C(=O)c1cccc(-n3nc(C)cc3C)c1)CCO2	0%	/	/	-4%	/	/
Cn1cc(/C=C2\SC(=O)N(c3ccccc3)C2=O)c2ccccc21	?	-19%	i	-1%	7.9µM*	i
COc1cc(CN2CCC3(CC2)c2ccccc2[C@@H](NC(=O)c2ccccc2OC)[C@@H]3O)ccc1F	0%	/	/	-2%	/	/
COc1ccc(S(=O)(=O)N2CN(Cc3ccco3)c3nc4ccccc4nc32)cc1	0%[38.3 µM]	-5%	5.6µM*	?	-25%	i
C[C@H]1CCCCO[C@@H](CN(C)S(=O)(=O)c2ccc(Cl)cc2)[C@@H](C)CN([C@@H](C)CO)C(=O)c2cc(NS(=O)(=O)c3ccccc3)ccc2O1	0%	0%	i	-1%	-4%	i
O=C(NNC(=S)Nc1ccc(F)cc1)c1cccc([N+](=O)[O-])c1	-1%	-1%	i	2%	4%	i
CCOC(=O)N1CCC(Nc2nc3ccccc3n3nnnc23)CC1	2%	-8%	/	1%	10µM*	i
